Test results as given in ChEMBL document CHEMBL1157539, “Thousands of chemical starting points for antimalarial lead identification” (Nature, 2010).

Key:
Format in all cases: functional
Plasmodium falciparum [1] = assay: GSK_TCMDC: Inhibition of Plasmodium falciparum 3D7 in whole red blood cells, using parasite LDH activity as an index of growth. Test compounds present at 2uM
Plasmodium falciparum [2] = assay: GSK_TCMDC: Inhibition of Plasmodium falciparum Dd2 in whole red blood cells, using parasite LDH activity as an index of growth. Test compounds present at 2uM
HepG2 = assay: GSK_TCMDC: Percent inhibition of human HepG2 cell line. Test compounds present at 10uM.

| Structure (SMILES) | Inhibition (Plasmodium falciparum [1]) | Inhibition (Plasmodium falciparum [2]) | Inhibition (HepG2) |
| --- | --- | --- | --- |
| Cl.NC(=O)N1CCN(Cc2ccc(Br)cc2)CC1 | 96% | 0% | 83% |
| Cc1cc(N[C@@H](CC(C)C)C(=O)NCc2cccs2)nc(NCCc2ccc(F)cc2)n1.O=C(O)C(F)(F)F | 100% | 59% | 20% |
| O=C(NCCCN1CCCC1=O)c1cnc(N2CCC(Oc3ccccc3)CC2)c(Cl)c1 | 97% | 93% | 7% |
| CS(=O)(=O)c1ccc(CCNCc2ccc(-c3ccc(CNC4Cc5ccccc5C4)cc3)nc2)cc1.O=C(O)C(F)(F)F | 100% | 80% | 18% |
| Cl.c1ccc(Oc2ccc(Nc3ccnc4c(-c5ccccn5)cccc34)cc2)cc1 | 100% | 58% | 31% |
| CCC(Cc1cnc2nc(N)nc(N)c2n1)c1ccc(C(=O)O)cc1 (centres undefined) | 93% | 0% | 15% |
| Cc1cccc2nc(-c3ccc(-c4cccc(NC(=O)NCc5cccc(F)c5)c4)cc3)[nH]c12 | 94% | 5% | 27% |
| COc1ccc(OC)c(NC(=O)c2c(-c3c(F)cccc3Cl)noc2C)c1 | 94% | 25% | 0% |
| O=C(N[C@H]1CCN(CCc2ccc(O[C@H]3CCNC3)c(Br)c2)C1)c1ccc(Cl)c(Cl)c1.O=C(O)C(F)(F)F | 100% | 0% | 28% |
| CN(C)c1ccc2c(c1)Sc1cc(N(C)C)ccc1N2C(=O)CCCC(=O)[O-].[Na+] | 96% | 81% | 0% |
| O=C(NCCNc1ccnc(Nc2ccc(F)cc2)n1)Nc1ccccc1F | 93% | 4% | 22% |
| Cc1noc(C)c1-c1cccc(CNCc2ccc(-c3cccc(-c4nc5ccccc5[nH]4)c3)cc2)c1.O=C(O)C(F)(F)F | 100% | 57% | 50% |
| CCOc1cc(CNCCCCCCNCc2cc(OCC)c(OCC)c3ccccc23)c2ccccc2c1OCC.CS(=O)(=O)O | 100% | 99% | 100% |
| CCC(=O)Nc1nnc(Cc2ccc(OC)c(OC)c2)s1 | 93% | 1% | 0% |
| Cc1cc(C(=O)CSc2nc3ccccc3n2-c2ccccc2)c(C)n1C1CCS(=O)(=O)C1 (centres undefined) | 92% | 0% | 0% |
| COc1ccc2nccc(N3CCC(O)(CCNCc4ccc5c(n4)NC(=O)CS5)CC3)c2n1.Cl | 99% | 21% | 10% |
| COc1ccc(-c2cccc(NC(=O)c3ccc(Cl)cc3)c2)cc1CN1CCCN(C)CC1.O=C(O)C(F)(F)F | 100% | 95% | 29% |
| CCc1c(C)nc(-n2nc(C)cc2NC(=O)c2ccc(OC)cc2OC)[nH]c1=O | 96% | 57% | 42% |
| Cc1c(NC(=O)COc2ccc(Cl)cc2C(=O)c2cc(F)cc(C(F)(F)F)c2)ccc2ncsc12 | 86% | 18% | 0% |
| O=C(O)C(F)(F)F.O=S(=O)(NCCN1CCCC1)c1cccc(-c2cccc(CNCc3ccsc3)c2)c1 | 100% | 55% | 69% |
| Cc1cccc2nc(-c3cccc(-c4ccc(C(=O)NCc5ccccc5S(C)(=O)=O)cc4)c3)[nH]c12 | 100% | 27% | 17% |
| Cn1c(NC2CCN(CC3CCN(C(=O)/C=C/c4ccc(Cl)c(Cl)c4)CC3)CC2)nc2ccccc21 | 100% | 100% | 99% |
| Cl.c1ccc(CN2CCN(CCNc3c4ccccc4nc4ccccc34)CC2)cc1 | 100% | 97% | 44% |
| COc1ccc(CCCc2nc(N)nc(N)c2-c2ccc(Cl)cc2)cc1 | 94% | 0% | 65% |
| CCCn1c(O)nnc1SCC(=O)Nc1cc(Cl)ccc1Cl | 88% | 53% | 0% |
| CC(C)(CNC(=O)[C@H]1CCCN1)c1nc(-c2ccc(Cl)c(O)c2)c(-c2ccncc2)[nH]1.Cl | 86% | 95% | 0% |
| Cc1cc(C)c(C(=O)Nc2ccc3nc(C)cc(N)c3c2)c(C)c1.Cl | 84% | 14% | 12% |
| O=C(O)C(F)(F)F.OC1(Cc2ccccc2)CCN(Cc2cccc(-c3c[nH]c4nc(NC5CCCC5)ncc34)c2)CC1 | 96% | 35% | 45% |
